# From PubChem BioAssay AID1159580 (chemical genetic matrix, 2015)
# Several values for one entry are separate records, joined by “and”; a condition that tells them apart may be missing. Identical values can stand only once. Hit rate of the full screen: of about 5,500 compounds, about 2,000 (36%) were called active. About 18% were inconclusive and are not listed. No stated cut-off is given here; in the data, active means normalized growth mostly below about 0.91 (no sharp cut-off); inconclusive means no clear call, values can overlap the other calls; inactive means mostly above about 0.92. The list shows a part of the results. Some structures have more than one record in an assay (separate samples or runs), and their calls can disagree.
# Assay: chemical genetic growth profiling, strain panel (AID 1159580);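 further: tested at 20 µM; growth read once vehicle control cultures reached saturation at 30 °C; 1 = growth at the plate median or of vehicle wells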
# Conditions: growth OD
compound,measurement,setting,value
O=C(Nc1ccc([N+](=O)[O-])cc1Cl)c1cc(Cl)ccc1O,normalized growth,"S. cerevisiae deletion strains, locus YJR075W, strain HOC1, stronger effect = lower value",0.815 (active) and 0.99 (inactive)
same,normalized growth,"S. cerevisiae deletion strains, locus YKL009W, strain mrt4, stronger effect = lower value",1.2 [resistant] (active)
same,normalized growth,"S. cerevisiae deletion strains, locus YKL068W, stronger effect = lower value",1 (inactive)
same,normalized growth,"S. cerevisiae deletion strains, locus YKL085W, strain MDH1 (second series), stronger effect = lower value",1.04 (inactive)
same,normalized growth,"S. cerevisiae deletion strains, locus YKL085W, strain MDH1, stronger effect = lower value",1.04 (inactive)
same,normalized growth,"S. cerevisiae deletion strains, locus YKL160W, strain elf1, stronger effect = lower value",0.773 (active)
same,normalized growth,"S. cerevisiae deletion strains, locus YKR001C, strain vps1, stronger effect = lower value",0.459 (active)
same,normalized growth,"S. cerevisiae deletion strains, locus YKR026C, strain gcn3, stronger effect = lower value",0.978 (inactive)
same,normalized growth,"S. cerevisiae deletion strains, locus YKR091W, strain srl3, stronger effect = lower value",0.938 (inactive)
same,normalized growth,"S. cerevisiae deletion strains, locus YLL001W, strain dnm1, stronger effect = lower value",0.971 (inactive)
same,normalized growth,"S. cerevisiae deletion strains, locus YLL026W, stronger effect = lower value",0.939 (inactive)
same,normalized growth,"S. cerevisiae deletion strains, locus YLL041C, strain sdh2, stronger effect = lower value",0.931 (inactive)
same,normalized growth,"S. cerevisiae deletion strains, locus YLR027C, strain aat2, stronger effect = lower value",0.92 (active)
same,normalized growth,"S. cerevisiae deletion strains, locus YLR039C, strain RIC1, stronger effect = lower value",0.289 (active)
same,normalized growth,"S. cerevisiae deletion strains, locus YLR058C, strain SHM2, stronger effect = lower value",0.948 (inactive)
same,normalized growth,"S. cerevisiae deletion strains, locus YLR102C, strain apc9, stronger effect = lower value",1 (inactive)
same,normalized growth,"S. cerevisiae deletion strains, locus YLR113W, strain HOG1, stronger effect = lower value",1.01 (inactive)
same,normalized growth,"S. cerevisiae deletion strains, locus YLR221C, strain rsa3, stronger effect = lower value",0.906 (active)
same,normalized growth,"S. cerevisiae deletion strains, locus YLR258W, strain gsy2, stronger effect = lower value",0.977 (inactive)
same,normalized growth,"S. cerevisiae deletion strains, locus YLR262C, strain YPT6 (second series), stronger effect = lower value",0.241 (active)
same,normalized growth,"S. cerevisiae deletion strains, locus YLR262C, strain YPT6, stronger effect = lower value",0.193 (active)
same,normalized growth,"S. cerevisiae deletion strains, locus YLR268W, strain sec22, stronger effect = lower value",0.964 (inactive)
same,normalized growth,"S. cerevisiae deletion strains, locus YLR320W, strain mms22, stronger effect = lower value",0.833 (active)
same,normalized growth,"S. cerevisiae deletion strains, locus YLR330W, strain CHS5, stronger effect = lower value",0.942 (inactive)
same,normalized growth,"S. cerevisiae deletion strains, locus YLR342W, strain FKS1 (second series), stronger effect = lower value",0.667 (active)
same,normalized growth,"S. cerevisiae deletion strains, locus YLR342W, strain FKS1, stronger effect = lower value",0.967 (inactive)
same,normalized growth,"S. cerevisiae deletion strains, locus YLR357W, strain rsc2, stronger effect = lower value",1.02 (inactive)
same,normalized growth,"S. cerevisiae deletion strains, locus YLR370C, strain arc18, stronger effect = lower value",0.949 (inactive)
same,normalized growth,"S. cerevisiae deletion strains, locus YLR371W, strain rom2, stronger effect = lower value",1 (inactive)
same,normalized growth,"S. cerevisiae deletion strains, locus YLR384C, strain iki3, stronger effect = lower value",1.09 [resistant] (active)
same,normalized growth,"S. cerevisiae deletion strains, locus YLR418C, strain cdc73, stronger effect = lower value",0.793 (active)
same,normalized growth,"S. cerevisiae deletion strains, locus YML016C, strain PPZ1, stronger effect = lower value",0.975 (inactive)
same,normalized growth,"S. cerevisiae deletion strains, locus YML120C, strain ndi1, stronger effect = lower value",0.975 (inactive)
same,normalized growth,"S. cerevisiae deletion strains, locus YML124C, strain tub3, stronger effect = lower value",1.17 [resistant] (active)
same,normalized growth,"S. cerevisiae deletion strains, locus YMR058W, strain fet3, stronger effect = lower value",0.966 (inactive)
same,normalized growth,"S. cerevisiae deletion strains, locus YMR078C, strain ctf18, stronger effect = lower value",1.17 [resistant] (active)
same,normalized growth,"S. cerevisiae deletion strains, locus YMR125W, strain sto1, stronger effect = lower value",0.999 (inactive)
same,normalized growth,"S. cerevisiae deletion strains, locus YMR129W, stronger effect = lower value",0.937 (inactive)
same,normalized growth,"S. cerevisiae deletion strains, locus YMR205C, strain PFK2, stronger effect = lower value",0.759 (active)
same,normalized growth,"S. cerevisiae deletion strains, locus YMR223W, strain ubp8, stronger effect = lower value",1.09 (inactive)
same,normalized growth,"S. cerevisiae deletion strains, locus YMR231W, strain pep5, stronger effect = lower value",0.901 (active)
same,normalized growth,"S. cerevisiae deletion strains, locus YMR263W, strain SAP30, stronger effect = lower value",0.991 (inactive)
same,normalized growth,"S. cerevisiae deletion strains, locus YMR307W, strain GAS1, stronger effect = lower value",0.393 (active) and 0.947 (inactive)
same,normalized growth,"S. cerevisiae deletion strains, locus YNL067W, strain RPL9B, stronger effect = lower value",0.925 (inactive)
same,normalized growth,"S. cerevisiae deletion strains, locus YNL071W, strain lat1, stronger effect = lower value",0.809 (active)
same,normalized growth,"S. cerevisiae deletion strains, locus YNL153C, strain GIM3, stronger effect = lower value",0.924 (inactive) and 0.687 (active)
same,normalized growth,"S. cerevisiae deletion strains, locus YNL175C, strain NOP13, stronger effect = lower value",0.868 (active)
same,normalized growth,"S. cerevisiae deletion strains, locus YNL183C, strain NPR1, stronger effect = lower value",0.933 (inactive)
same,normalized growth,"S. cerevisiae deletion strains, locus YNL197C, strain WHI3, stronger effect = lower value",0.789 (active)
same,normalized growth,"S. cerevisiae deletion strains, locus YNL209W, strain ssb2, stronger effect = lower value",0.925 (active)
same,normalized growth,"S. cerevisiae deletion strains, locus YNL224C, strain SQS1, stronger effect = lower value",0.972 (inactive)
same,normalized growth,"S. cerevisiae deletion strains, locus YNL233W, strain BNI4, stronger effect = lower value",0.803 (active)
same,normalized growth,"S. cerevisiae deletion strains, locus YNL248C, strain rpa49, stronger effect = lower value",0.969 (inactive)
same,normalized growth,"S. cerevisiae deletion strains, locus YNL250W, strain rad50, stronger effect = lower value",1.01 (inactive)
same,normalized growth,"S. cerevisiae deletion strains, locus YNL271C, strain bni1, stronger effect = lower value",0.999 (inactive)
same,normalized growth,"S. cerevisiae deletion strains, locus YNL298W, strain CLA4, stronger effect = lower value",1 (inactive)
same,normalized growth,"S. cerevisiae deletion strains, locus YNL307C, strain MCK1, stronger effect = lower value",0.986 (inactive)
same,normalized growth,"S. cerevisiae deletion strains, locus YNL322C, strain KRE1 (second series), stronger effect = lower value",1.06 (inactive)
same,normalized growth,"S. cerevisiae deletion strains, locus YNL322C, strain KRE1, stronger effect = lower value",0.921 (active) and 0.992 (inactive)
same,normalized growth,"S. cerevisiae deletion strains, locus YNR049C, strain mso1, stronger effect = lower value",1 (inactive)
same,normalized growth,"S. cerevisiae deletion strains, locus YNR052C, strain pop2, stronger effect = lower value",1.12 [resistant] (active)
same,normalized growth,"S. cerevisiae deletion strains, locus YOL006C, strain TOP1, stronger effect = lower value",0.632 (inactive)
same,normalized growth,"S. cerevisiae deletion strains, locus YOL012C, strain htz1",0.729 (inactive)
same,normalized growth,"S. cerevisiae deletion strains, locus YOL147C, strain pex11, stronger effect = lower value",1.19 [resistant] (active)
same,normalized growth,"S. cerevisiae deletion strains, locus YOR001W, strain rrp6, stronger effect = lower value",0.944 (inactive)
same,normalized growth,"S. cerevisiae deletion strains, locus YOR061W, strain CKA2, stronger effect = lower value",0.969 (inactive)
same,normalized growth,"S. cerevisiae deletion strains, locus YOR069W, strain VPS5, stronger effect = lower value",0.96 (inactive)
same,normalized growth,"S. cerevisiae deletion strains, locus YOR070C, strain gyp1, stronger effect = lower value",0.842 (active)
same,normalized growth,"S. cerevisiae deletion strains, locus YOR080W, strain dia2, stronger effect = lower value",0.904 (active)
same,normalized growth,"S. cerevisiae deletion strains, locus YOR083W, strain WHI5 (second series), stronger effect = lower value",0.751 (active)
same,normalized growth,"S. cerevisiae deletion strains, locus YOR083W, strain WHI5, stronger effect = lower value",0.88 (active)
same,normalized growth,"S. cerevisiae deletion strains, locus YOR106W, strain vam3, stronger effect = lower value",0.843 (active)
same,normalized growth,"S. cerevisiae deletion strains, locus YOR136W, strain idh2, stronger effect = lower value",1.03 (inactive)
same,normalized growth,"S. cerevisiae deletion strains, locus YOR144C, strain elg1, stronger effect = lower value",1.19 [resistant] (active)
same,normalized growth,"S. cerevisiae deletion strains, locus YOR184W, strain ser1, stronger effect = lower value",1.03 (inactive)
same,normalized growth,"S. cerevisiae deletion strains, locus YOR231W, strain MKK1, stronger effect = lower value",1.01 (inactive)
same,normalized growth,"S. cerevisiae deletion strains, locus YOR265W, strain rbl2, stronger effect = lower value",0.928 (active)
same,normalized growth,"S. cerevisiae deletion strains, locus YOR270C, strain vph1, stronger effect = lower value",0.666 (active)
same,normalized growth,"S. cerevisiae deletion strains, locus YOR290C, strain snf2, stronger effect = lower value",0.98 (inactive)
same,normalized growth,"S. cerevisiae deletion strains, locus YOR316C, strain cot1, stronger effect = lower value",1.02 (inactive)
same,normalized growth,"S. cerevisiae deletion strains, locus YPL051W, strain arl3, stronger effect = lower value",0.607 (active)
same,normalized growth,"S. cerevisiae deletion strains, locus YPL055C, strain LGE1, stronger effect = lower value",0.731 (active)
same,normalized growth,"S. cerevisiae deletion strains, locus YPL078C, strain atp4, stronger effect = lower value",0.866 (active)
same,normalized growth,"S. cerevisiae deletion strains, locus YPL106C, strain sse1, stronger effect = lower value",0.962 (inactive)
same,normalized growth,"S. cerevisiae deletion strains, locus YPL240C, strain hsp82, stronger effect = lower value",1.01 (inactive)
same,normalized growth,"S. cerevisiae deletion strains, locus YPL256C, strain CLN2, stronger effect = lower value",0.994 (inactive)
same,normalized growth,"S. cerevisiae deletion strains, locus YPR119W, strain clb2, stronger effect = lower value",1.06 (inactive)
same,normalized growth,"S. cerevisiae deletion strains, locus YPR141C, strain kar3, stronger effect = lower value",1.02 (inactive)
same,normalized growth,"S. cerevisiae deletion strains, locus YPR163C, strain tif3, stronger effect = lower value",1.04 (inactive)
same,normalized growth,"S. cerevisiae deletion strains, locus YPR167C, strain met16, stronger effect = lower value",1.06 (inactive)
same,normalized growth,"S. cerevisiae deletion strains, strain wtn01, stronger effect = lower value",1.03 (inactive)
same,normalized growth,"S. cerevisiae strains, strain wild type, stronger effect = lower value",0.904 (inactive)
